Outcome and AC50 data for 24 compounds are collected here from PubChem BioAssay (EPA / NIEHS).

As usually defined, the AC50 is the concentration at which the activity in the assay is half-maximal.

Experiment [1] can be described thus: BSK_4H_Eotaxin3: BioMAP Diversity Plus: 4H Assay for Eotaxin 3 Biomarker Activity (AID 2283000).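 On Outcome: CCL26 protein level quantified by ELISA in parallel with SRB cytotoxicity check.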 The note with it: primary human endothelial cells (HUVEC); actives raise or lower the signal. In a few lines:
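Readout is Eotaxin-3 (CCL26) level by ELISA in primary human umbilical vein endothelial cells harvested 24 h after chemical exposure; activity fitted in both directions against DMSO control.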

Experiment [2] addresses human Peroxisome Proliferator-activated Receptor alpha (PPARa), PPARA (gene 5465) (UniProt Q07869). Kind of experiment: ATG_PPARa_TRANS: Attagene TRANS-FACTORIAL HepG2 Assay for human Peroxisome Proliferator-activated Receptor alpha (PPARa) (AID 2283001; active means hit-call score of the fitted dose curve at least 0.9, where 1 is the maximum;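 on AC50: potency for gain of reporter signal over DMSO so agonist or activator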). In a few lines: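 Exposure: 24 h, transiently transfected HepG2 cells. Endpoint: GAL4-UAS reporter mRNA, RT-PCR with capillary electrophoresis fluorescence. Baseline: DMSO; increases fitted.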

For experiment [3], the target named is human Peroxisome Proliferator-activated Receptor delta (PPARd), PPARD (gene 5467) (UniProt Q03181). Kind of experiment: ATG_PPARd_TRANS: Attagene TRANS-FACTORIAL HepG2 Assay for human Peroxisome Proliferator-activated Receptor delta (PPARd) (AID 2283002; active means hit-call score of the fitted dose curve at least 0.9, where 1 is the maximum). In a few lines:
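HepG2 cells transiently transfected with multiplexed GAL4-UAS reporter units and exogenous chimeric NR-Gal4 proteins; 24 h compound exposure. Reporter mRNA measured by RT-PCR, 6-FAM labelling, HpaI digestion and capillary electrophoresis; gain of signal versus DMSO.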

Read-out in experiment [4]: Intercellular Adhesion Molecule 1 (ICAM1), ICAM1 (gene 3383)
Kind of experiment: BSK_3C_ICAM1: BioMAP Diversity Plus: 3C Assay for Intercellular Adhesion Molecule 1 (ICAM1) Biomarker Activity (AID 2283003). The settings on record: primary human endothelial cells (HUVEC); actives raise or lower the signal. A digest of the protocol: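 Using DMSO as baseline, bidirectional curve fitting was applied to ICAM-1 ELISA signals from HUVEC in the 3C system, measured 24 h after compound addition.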

The nature of experiment [5]: BSK_3C_Proliferation: Cell Proliferation Assessment in the BioMAP Diversity Plus: 3C Assay (AID 2283006).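 On AC50: potency may reflect either rise or fall in cell number versus DMSO.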 The settings on record: primary human endothelial cells (HUVEC). A digest of the protocol: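 Measured here: sulforhodamine B (0.1%) staining of TCA-fixed sub-confluent umbilical vein endothelial cultures 48 h post-dosing, absorbance 560 nm. DMSO served as negative control and baseline; both signal gain and loss were modelled.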

Experiment [6] addresses Peroxisome proliferator-activated receptor gamma (Homo sapiens) (UniProt P37231). Kind of experiment: ATG_PPARg_TRANS: Attagene TRANS-FACTORIAL HepG2 Assay for human Peroxisome Proliferator-activated Receptor-gamma (PPARg) (AID 2283007; active means hit-call score of the fitted dose curve at least 0.9, where 1 is the maximum). In a few lines: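 After 24 h of chemical exposure, transfected HepG2 cells carrying PPARγ-Gal4 chimera reporter constructs are lysed for RNA. Reporter transcripts are measured by RT-PCR and capillary electrophoresis with fluorescent labelling, and gain of signal is fitted versus DMSO.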

The target of experiment [7] is human Retinoic Acid Receptor gamma (RARg), RARG (gene 5916) (UniProt P13631). Briefly: ATG_RARg_TRANS: Attagene TRANS-FACTORIAL HepG2 Assay for human Retinoic Acid Receptor gamma (RARg) (AID 2283009; active means hit-call score of the fitted dose curve at least 0.9, where 1 is the maximum). A digest of the protocol:
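Gain-of-signal relative to DMSO is reported from fluorescent capillary electrophoresis of RT-PCR reporter products. These came from HepG2 cells expressing transfected RARg-GAL4 chimeras with UAS reporters, harvested 24 h after dosing.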

The target in experiment [8] is human Retinoic Acid Receptor beta (RARb), RARB (gene 5915) (UniProt P10826). Briefly: ATG_RARb_TRANS: Attagene TRANS-FACTORIAL HepG2 Assay for human Retinoic Acid Receptor beta (AID 2283004; active means hit-call score of the fitted dose curve at least 0.9, where 1 is the maximum). In a few lines: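 Readout is reporter mRNA induction: RNA reverse-transcribed, PCR-amplified, FAM-labelled, HpaI-cut and resolved by capillary electrophoresis. Transiently transfected HepG2 cells carrying exogenous NR–Gal4 chimeras were dosed for 24 h; activity fitted upward relative to DMSO.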

The target of experiment [9] is Nuclear receptor subfamily 1 group I member 2 (Homo sapiens) (UniProt O75469). Briefly: ATG_PXR_TRANS: Attagene TRANS-FACTORIAL HepG2 Assay for human Pregnane X Receptor (PXR) (AID 2283008; active means hit-call score of the fitted dose curve at least 0.9, where 1 is the maximum). A digest of the protocol: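 Transient HepG2 transfectants carrying multiplexed reporter transcription units; PXR activity read through a Gal4 chimera. 24 h exposure. RT-PCR/CE fluorescence; upward curve fit referenced to DMSO.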

In experiment [10] the target is Retinoic acid receptor alpha (Homo sapiens) (UniProt P10276). Briefly: ATG_RARa_TRANS: Attagene TRANS-FACTORIAL HepG2 Assay for human Retinoic Acid Receptor alpha (RARa) (AID 2283005; active means hit-call score of the fitted dose curve at least 0.9, where 1 is the maximum). In a few lines:
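HepG2 cells transiently transfected with multiple reporter units expressing chimeric RARα-GAL4 fusion, with GAL4-UAS-driven reporters. After 24 h compound exposure, reporter mRNA induction quantified by RT-PCR and capillary electrophoresis with fluorescent labeling; gain-of-signal fitted relative to DMSO control.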

Each structure is given as a SMILES string. “And” between values parts separate entries of the source, which are not always exact repeats. Equal entries are not always repeated. Results filed as inconclusive are left out. Where a structure was tested more than once in an assay, its records may differ in their call. The source made the active and inactive calls. How the source made its calls, unless noted: active means hit-call score of the fitted dose curve at least 0.9, where 1 is the maximum; inactive means score below 0.9.

Chain of human Peroxisome Proliferator-activated Receptor delta (PPARd), PPARD (gene 5467) (Q03181 whole entry, looked up, the tested form may be a part): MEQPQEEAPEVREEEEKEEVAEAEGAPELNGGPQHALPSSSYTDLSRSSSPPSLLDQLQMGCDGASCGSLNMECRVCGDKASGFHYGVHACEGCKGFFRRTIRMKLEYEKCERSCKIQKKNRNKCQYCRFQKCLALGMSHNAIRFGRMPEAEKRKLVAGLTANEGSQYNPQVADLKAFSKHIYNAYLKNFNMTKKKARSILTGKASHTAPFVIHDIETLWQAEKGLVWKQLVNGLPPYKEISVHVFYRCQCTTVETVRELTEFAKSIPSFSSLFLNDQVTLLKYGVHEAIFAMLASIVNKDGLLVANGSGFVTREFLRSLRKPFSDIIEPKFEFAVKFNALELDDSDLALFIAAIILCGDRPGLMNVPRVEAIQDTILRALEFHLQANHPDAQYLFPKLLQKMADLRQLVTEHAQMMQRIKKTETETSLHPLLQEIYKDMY
Chain of Peroxisome proliferator-activated receptor gamma (Homo sapiens) (P37231 whole entry, looked up, the tested form may be a part): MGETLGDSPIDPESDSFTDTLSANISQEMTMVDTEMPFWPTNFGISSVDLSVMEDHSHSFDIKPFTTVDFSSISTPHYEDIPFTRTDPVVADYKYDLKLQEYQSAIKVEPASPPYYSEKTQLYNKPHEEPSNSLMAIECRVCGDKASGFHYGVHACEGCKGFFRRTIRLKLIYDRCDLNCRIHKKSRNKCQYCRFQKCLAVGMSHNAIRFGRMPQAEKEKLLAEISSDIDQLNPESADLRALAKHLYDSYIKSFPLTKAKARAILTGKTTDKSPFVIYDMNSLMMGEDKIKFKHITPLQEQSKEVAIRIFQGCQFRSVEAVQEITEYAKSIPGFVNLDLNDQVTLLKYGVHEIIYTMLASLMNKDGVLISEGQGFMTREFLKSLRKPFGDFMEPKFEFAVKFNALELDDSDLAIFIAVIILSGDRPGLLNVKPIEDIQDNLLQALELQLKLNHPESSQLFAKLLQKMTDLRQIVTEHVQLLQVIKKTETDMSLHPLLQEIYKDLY
Chain of Retinoic acid receptor alpha (Homo sapiens) (P10276 whole entry, looked up, the tested form may be a part): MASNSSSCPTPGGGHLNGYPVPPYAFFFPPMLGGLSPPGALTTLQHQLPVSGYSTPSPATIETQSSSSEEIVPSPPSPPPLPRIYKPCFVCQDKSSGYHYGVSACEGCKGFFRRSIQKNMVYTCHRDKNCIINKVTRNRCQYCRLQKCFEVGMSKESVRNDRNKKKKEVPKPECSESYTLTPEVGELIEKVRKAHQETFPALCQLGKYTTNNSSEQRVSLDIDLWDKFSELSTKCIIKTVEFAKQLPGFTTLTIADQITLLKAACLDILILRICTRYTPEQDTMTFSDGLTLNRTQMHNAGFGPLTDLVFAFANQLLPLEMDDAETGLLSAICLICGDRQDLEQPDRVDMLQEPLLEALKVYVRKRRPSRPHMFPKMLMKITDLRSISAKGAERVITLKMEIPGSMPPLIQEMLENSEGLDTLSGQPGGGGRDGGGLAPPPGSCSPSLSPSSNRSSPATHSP
Chain of Nuclear receptor subfamily 1 group I member 2 (Homo sapiens) (O75469 whole entry, looked up, the tested form may be a part): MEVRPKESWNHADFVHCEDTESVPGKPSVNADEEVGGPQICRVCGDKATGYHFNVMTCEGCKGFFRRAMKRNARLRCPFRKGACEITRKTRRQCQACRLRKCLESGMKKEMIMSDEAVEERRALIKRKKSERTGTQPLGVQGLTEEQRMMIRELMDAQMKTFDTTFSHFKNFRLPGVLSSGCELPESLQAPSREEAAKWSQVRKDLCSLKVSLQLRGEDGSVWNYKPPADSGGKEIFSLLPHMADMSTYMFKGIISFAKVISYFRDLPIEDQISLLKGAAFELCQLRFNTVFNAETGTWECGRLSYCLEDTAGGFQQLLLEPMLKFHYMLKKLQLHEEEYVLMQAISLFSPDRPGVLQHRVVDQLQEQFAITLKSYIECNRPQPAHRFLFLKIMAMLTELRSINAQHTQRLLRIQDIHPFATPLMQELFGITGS
Chain of human Peroxisome Proliferator-activated Receptor alpha (PPARa), PPARA (gene 5465) (Q07869 whole entry, looked up, the tested form may be a part): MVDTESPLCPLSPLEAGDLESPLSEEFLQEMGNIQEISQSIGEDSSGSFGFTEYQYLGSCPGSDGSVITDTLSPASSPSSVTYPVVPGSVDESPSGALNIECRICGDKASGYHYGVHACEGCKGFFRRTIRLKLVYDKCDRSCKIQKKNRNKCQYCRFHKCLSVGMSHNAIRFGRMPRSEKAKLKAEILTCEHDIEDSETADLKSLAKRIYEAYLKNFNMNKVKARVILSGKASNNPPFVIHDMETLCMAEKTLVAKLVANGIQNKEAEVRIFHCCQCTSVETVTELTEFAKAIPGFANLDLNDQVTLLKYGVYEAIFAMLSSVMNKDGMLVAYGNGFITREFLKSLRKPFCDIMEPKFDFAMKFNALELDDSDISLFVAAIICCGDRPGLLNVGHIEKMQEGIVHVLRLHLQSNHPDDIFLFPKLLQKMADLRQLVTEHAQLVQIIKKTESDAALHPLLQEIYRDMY
Chain of human Retinoic Acid Receptor gamma (RARg), RARG (gene 5916) (P13631 whole entry, looked up, the tested form may be a part): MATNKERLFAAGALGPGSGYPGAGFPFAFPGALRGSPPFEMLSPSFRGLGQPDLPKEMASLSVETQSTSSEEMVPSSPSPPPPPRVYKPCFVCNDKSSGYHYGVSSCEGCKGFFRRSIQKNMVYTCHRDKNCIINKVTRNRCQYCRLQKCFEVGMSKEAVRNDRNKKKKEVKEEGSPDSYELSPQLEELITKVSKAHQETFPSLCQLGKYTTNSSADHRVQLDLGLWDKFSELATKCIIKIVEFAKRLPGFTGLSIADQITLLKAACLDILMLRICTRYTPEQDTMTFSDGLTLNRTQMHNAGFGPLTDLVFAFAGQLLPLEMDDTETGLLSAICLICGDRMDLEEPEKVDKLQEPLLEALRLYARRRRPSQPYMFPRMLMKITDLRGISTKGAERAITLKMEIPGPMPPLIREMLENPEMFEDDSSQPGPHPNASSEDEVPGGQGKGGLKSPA
Chain of human Retinoic Acid Receptor beta (RARb), RARB (gene 5915) (P10826 whole entry, looked up, the tested form may be a part): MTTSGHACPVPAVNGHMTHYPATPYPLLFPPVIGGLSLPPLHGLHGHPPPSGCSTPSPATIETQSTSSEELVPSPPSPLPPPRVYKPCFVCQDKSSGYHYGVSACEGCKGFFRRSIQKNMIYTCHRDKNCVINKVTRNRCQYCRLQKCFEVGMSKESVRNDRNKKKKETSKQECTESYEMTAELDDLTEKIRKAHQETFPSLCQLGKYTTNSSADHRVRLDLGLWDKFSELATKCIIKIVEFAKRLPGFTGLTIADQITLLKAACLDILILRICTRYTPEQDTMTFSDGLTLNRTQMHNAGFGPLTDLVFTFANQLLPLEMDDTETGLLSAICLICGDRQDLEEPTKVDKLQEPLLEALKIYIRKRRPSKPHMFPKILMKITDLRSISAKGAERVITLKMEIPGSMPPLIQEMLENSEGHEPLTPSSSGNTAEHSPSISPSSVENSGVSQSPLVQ

In the case of `CO[Si](C)(CCC(F)(F)C(F)(F)C(F)(F)C(F)(F)C(F)(F)C(F)(F)F)OC`, the result in [1], in experiment [2], in [3], in experiment [4], in experiment [5] and in experiment [6] was inactive. Further, in experiment [7], the outcome was inactive.
With `O=C(O)C(F)(F)C(F)(F)C(F)(F)OC(F)(F)F`, the result in experiment [1], in experiment [4], in experiment [8], in [5], in experiment [6] and in experiment [9] was inactive. Moreover, the AC50 in experiment [2] is 61.4 µM (active).
For the compound `CCOC(C=C(C)CCC=C(C)C)OCC`, the AC50 in experiment [1] was 29.3 µM (active); in experiment [4], 34.5 µM (active); in [5], 28.1 µM (active); in experiment [6] it was 15.3 µM (active); in experiment [9] it was 26.5 µM (active). The outcome in experiment [2] and in experiment [3] was inactive.
Consider `O=C(c1ccccc1)c1ccc(O)cc1O`, for which the outcome in [1], in experiment [2], in [4], in experiment [8], in experiment [5] and in [9] was inactive. In experiment [7], the call was inactive. Also, the AC50 in [6] is 42.5 µM (active).
As to `O=C1C=CC(=O)N1c1ccc(Cc2ccc(N3C(=O)C=CC3=O)cc2)cc1`, the half-maximal activity concentration (AC50) in [1] was 6.05 µM (active); in experiment [4] it was 9.7 µM (active); in experiment [5] it was 3.52 µM (active). For the same compound, the outcome in experiment [2], in experiment [3], in experiment [10], in [6] and in [9] was inactive.
On to `C[C@]12CC[C@H]3C(=CCc4cc(O)ccc43)[C@@H]1CCC2=O`, for which the outcome in experiment [1], in experiment [2], in experiment [3], in [4], in experiment [8] and in [10] was inactive. Besides, the result in [6] and in experiment [7] was inactive. In addition, the AC50 in experiment [5] was 32.1 µM (active).
`C=CC(=O)OCCC(F)(F)C(F)(F)C(F)(F)C(F)(F)F`: the result in [1], in experiment [2], in experiment [3], in experiment [4] and in experiment [6] was inactive. Further, the half-maximal activity concentration (AC50) in experiment [5] is 30 µM (active) and 32.6 µM (active).
On to `NC(=O)C(F)(F)C(F)(F)C(F)(F)F`, for which the result in experiment [1], in [2], in experiment [4] and in experiment [5] was inactive.
With `O=C(Cl)C(F)(F)C(F)(F)C(F)(F)C(F)(F)C(F)(F)C(F)(F)C(F)(F)F`, the outcome in experiment [1], in [3], in [4], in experiment [5], in [9] and in [7] was inactive. Also, the AC50 in experiment [2] is 10.8 µM (active); in [6], 55.1 µM (active).
For `OCC(F)(F)C(F)(F)C(F)(F)CO`, the outcome in experiment [1], in experiment [2], in experiment [3], in experiment [4] and in experiment [5] was inactive.
`O=S(=O)(Cl)C(F)(F)C(F)(F)C(F)(F)C(F)(F)C(F)(F)C(F)(F)C(F)(F)C(F)(F)F`: the result in experiment [1], in experiment [2], in experiment [4], in [8], in [10] and in [5] was inactive. Moreover, the result in [7] was inactive. Also, the concentration at half-maximal activity (AC50) in [6] is 34.9 µM (active).
Consider `O=S(=O)(O)CCC(F)(F)C(F)(F)C(F)(F)C(F)(F)C(F)(F)C(F)(F)C(F)(F)C(F)(F)F`, for which the result in experiment [1], in [2], in experiment [3], in experiment [4], in experiment [5] and in experiment [6] was inactive. In addition, the call in [9] was inactive.
In the case of `O=S(=O)(OCC(F)(F)F)C(F)(F)C(F)(F)C(F)(F)C(F)(F)F`, the outcome in experiment [1], in [2], in experiment [4], in [8], in experiment [5] and in experiment [9] was inactive. Also, the AC50 in experiment [6] is 107 µM (active).
For the compound `O=C(O)CCC(F)(F)C(F)(F)C(F)(F)C(F)(F)C(F)(F)C(F)(F)C(F)(F)F`, the outcome in experiment [1], in experiment [2], in [3], in experiment [4] and in [5] was inactive. For the same compound, the AC50 in [6] is 150 µM (active).
Regarding `OCCCCC(F)(F)C(F)(F)C(F)(F)C(F)(F)F`, the result in experiment [1], in [2], in experiment [3], in experiment [4], in experiment [5] and in experiment [6] was inactive. Besides, the compound was called inactive in [7].
On to `OC(O)C(F)(F)C(F)(F)F`, for which the result in experiment [1], in [2], in experiment [4], in experiment [5] and in experiment [6] was inactive.
With `O=C1c2c(O)ccc(Nc3ccc(CCO)cc3)c2C(=O)c2c([N+](=O)[O-])ccc(O)c21`, the AC50 in experiment [1] is 9.19 µM (active); in experiment [4], 20 µM (active); in experiment [5], 20 µM (active); in experiment [6] it was 13 µM (active). The call in experiment [2], in experiment [8], in [10] and in experiment [7] was inactive.
Regarding `FC(F)(F)C(F)(F)C(F)(F)C(F)(F)C(F)(F)C(F)(F)CC[Si](Cl)(Cl)Cl`, the result in experiment [1], in [2], in experiment [4], in experiment [8], in [5] and in experiment [6] was inactive. The outcome in experiment [9] and in [7] was inactive.
For `CCN(CCO)S(=O)(=O)C(F)(F)C(F)(F)C(F)(F)C(F)(F)C(F)(F)C(F)(F)C(F)(F)C(F)(F)F`, the half-maximal activity concentration (AC50) in experiment [1] was 20.9 µM (active) and 43.5 µM (active); in [4], 50.8 µM (active) and 9.21 µM (active); in experiment [5], 8.37 µM (active) and 10.7 µM (active). Also, the compound was called inactive in experiment [2], in [3], in [6], in experiment [9] and in [7].
As to `OCC(F)(F)C(F)(F)C(F)(F)C(F)(F)C(F)(F)C(F)(F)C(F)(F)C(F)(F)CO`, the AC50 was 38 µM (active) in experiment [1]; 30 µM (active) and 44.6 µM (active) in experiment [5]; 14.4 µM (active) in [9]. The outcome in experiment [1], in experiment [4] and in experiment [6] was inactive.
For `CCN(CC)c1ccc(N=Nc2ccccc2)cc1`, the AC50 in experiment [1] is 13 µM (active); in experiment [5], 12 µM (active); in experiment [6] it was 4.67 µM (active). For the same compound, the call in experiment [2], in experiment [3], in experiment [4] and in experiment [7] was inactive.
In the case of `Cc1cc(C)c(O)c(C(C)(C)C)c1`, the AC50 in experiment [1] was 30.4 µM (active); in [4], 30.4 µM (active); in [5] it was 20 µM (active); in [9] it was 16.2 µM (active). Further, the outcome in experiment [2], in experiment [3] and in [6] was inactive.
On to `CNS(=O)(=O)C(F)(F)C(F)(F)C(F)(F)C(F)(F)C(F)(F)C(F)(F)C(F)(F)C(F)(F)F`, for which the outcome in [1], in experiment [2], in [4], in [8], in experiment [10] and in experiment [6] was inactive. The compound was classed as inactive in experiment [9] and in experiment [7]. Further, the AC50 in experiment [5] is 30 µM (active) and 23.8 µM (active).
Regarding `C=C(C)C(=O)OCC(F)(F)C(F)(F)C(F)(F)C(F)F`, the result in experiment [1], in experiment [2], in experiment [3], in [4], in experiment [10] and in experiment [5] was inactive. Further, the compound was called inactive in experiment [6] and in experiment [9].
